# Records with an inconclusive call do not appear. A call without a number means that no potency is given here. Activity calls are given as the source filed them. The call rests on the fitted dose curve; in most records, active means well fitted curve in the direction sought with a large enough effect; inconclusive means small, poorly fitted or top-dose-only effect, or another doubt; inactive means no such curve, though single readings can be large; an effect the other way counts as inactive or inconclusive.
# How the values were obtained:
# [1] = target: Aldehyde dehydrogenase, mitochondrial (Homo sapiens) (UniProt P05091); test: qHTS for Inhibitors of the Aldehyde Dehydrogenase Family (ALDH2) Primary screen (AID 2061308); conditions: ALDH2 enzyme inhibition qHTS, 1536-well; series mostly up to 56 µM; further: nearly all actives have a fitted effect of over 55% in size
# [2] = target: Retinaldehyde dehydrogenase 3 (Homo sapiens) (UniProt P47895); test: qHTS for Inhibitors of the Aldehyde Dehydrogenase Family (ALDH1A3) Primary screen (AID 2061315); conditions: ALDH inhibition qHTS; series mostly up to 56 µM
SMILES,Potency [1],Potency [2]
Cc1cc(-c2nnc3n2CCCCCC3)c(C)n1-c1ccccc1,inactive,inactive
CN(Cc1ccc(-c2ccccc2)cc1)c1nc(-c2ccccc2C(F)(F)F)nc2ccccc12,inactive,inactive
COc1ccc2oc(NC3=NC(c4[nH]ncc4Cl)C4=C(CCCC4=O)N3)nc2c1 (centres undefined),inactive,inactive
Cc1ccc(S(=O)(=O)Nc2cnccc2C(=O)Nc2ccc(C#N)cc2)cc1,inactive,inactive
O=S(=O)(c1ccc2c(c1)OCCO2)N1CCN(S(=O)(=O)c2cc(F)ccc2F)CC1,inactive,inactive
O=c1c2ccccc2nc2sc(Nc3cccc(Cl)c3)nn12,inactive,inactive
Fc1cc(Nc2nc(-c3ccncc3)nc3ccccc23)ccc1-c1ccncc1,inactive,inactive
Cc1cccc(S(=O)(=O)N2CCN(S(=O)(=O)c3ccc4c(c3)OCCO4)CC2)c1,inactive,inactive
Cc1cn([C@H]2C[C@H](N[S+](=O)([O-])Cc3cc(Cl)cc(Cl)c3)[C@@H](CO)O2)c(=O)[nH]c1=O,inactive,inactive
COc1ccc(C2=Nn3c(nnc3-c3ccccc3C(F)(F)F)SC2)cc1OC,inactive,inactive
C/C=C/C=C/C=C/C(=O)O[C@@H]1C=C2COC(=O)[C@]2(O)[C@@]2(C)CCCC(C)(C)[C@H]12,inactive,inactive
Cc1cc2c(s1)c1cnn(Cc3cc(F)c(F)c(F)c3)c(=O)c1n2C,inactive,inactive
Cc1noc(C)c1-c1ccc2ncnc(NCC3CCN(C)CC3)c2c1,inactive,inactive
Cc1cc(C)nc(NC(=S)N2CCN(c3ccc(C(F)(F)F)cn3)CC2)c1,inactive,inactive
c1nc(NCC2CCCC2)c2cc(-c3ccc4c(c3)OCO4)ccc2n1,inactive,inactive
CCOc1ccccc1-c1nnc2n1N=C(c1ccccc1OC)CS2,inactive,inactive
O=C1NC2=C(C(=O)CCC2)C(c2ccccc2Cl)N1 (centres undefined),inactive,inactive
FC(F)(F)c1ccccc1-c1nc(NCc2ccc(-c3ccc4ccccc4c3)cc2)c2ccccc2n1,inactive,inactive
Cc1ccc(NC(=O)CN2C(=O)N/C(=C\c3cccn3-c3ccc(C(=O)NOCc4ccccc4)cc3)C2=O)cc1,inactive,inactive

SMILES,Potency [1],Potency [2]
CC(=O)Nc1ccc(NC(=O)c2cnn3c(C)cc(C)nc23)cc1,inactive,inactive
OC[C@H]1O[C@@H](Oc2cccc3ccccc23)[C@H](O)[C@@H](O)[C@H]1O,inactive,inactive
Cc1cc(C)n2ncc(C(=O)NCc3ccccc3)c2n1,inactive,inactive
O=S(=O)(Nc1ccc(-c2ccccc2)cc1)c1ccc(NCc2ccc(Br)cc2O)cc1,inactive,inactive
O=C(O)c1ccc2c(c1)C(=O)N([C@H](Cc1ccc(O)c(O)c1)C(=O)O)C2=O,inactive,inactive
O=C1c2ccccc2C(=O)N1c1cncc2ccccc12,inactive,inactive
Cc1ccc(OCCn2c(CCNC(=O)C(C)(C)C)nc3ccccc32)cc1,inactive,inactive
CC[C@@H]1C[C@]1(NC(=O)[C@@H]1C[C@@H]2CN1C(=O)[C@H](C(C)(C)C)NC(=O)OCC(C)(C)CCCCc1cccc3c1CN(C3)C(=O)O2)C(=O)NS(=O)(=O)C1CC1,inactive,inactive
CCCCNc1nc(C)nc2c1nc(-c1ccccc1)n2CCCCN(CC)CC,inactive,inactive
CCN1CCN(c2cc(-c3ccc(F)cc3)c3c(n2)CCCCCC3)CC1,inactive,inactive
CCN1CCCC1Cn1c(-c2ccccc2)nc2c(NCc3ccccc3)nc(C)nc21 (centres undefined),inactive,inactive
CC(C)n1cc(-c2ccc(Oc3ccccc3)cc2)c2c(N)ncnc21,inactive,inactive
O=C(Cn1ncccc1=O)NCCc1ccccc1,inactive,inactive
COc1ccc2c(c1)Oc1nc(-c3ccc(C)s3)nc(SCC(=O)Nc3cccc(C(=O)O)c3)c1C2,inactive,inactive
O=[S+]([O-])(c1ccc(-c2ccccc2)cc1)N1CCN([S+](=O)([O-])c2ccc3c(c2)OCCO3)CC1,inactive,inactive
Fc1ccccc1-c1nc(NCc2ccc(-c3cccnc3)cc2)c2ccccc2n1,inactive,inactive
CCCN(CCC)C(=O)C(CCC(=O)OCCCN1CCN(CCOC(=O)Cc2c(C)n(C(=O)c3ccc(Cl)cc3)c3ccc(OC)cc23)CC1)NC(=O)c1ccccc1 (centres undefined),inactive,inactive
CC1(C)CC(=O)C2=C(C1)NC(Nc1nc3ccccc3o1)=NC21CCCC1,inactive,inactive

# From PubChem BioAssay (NCATS)
